Test systems include DU-145 prostate; K-562 leukemia; MALME-3M melanoma; MDA-MB-231 breast; RXF 393 renal; SF-268 CNS; SF-295 CNS; SF-539 CNS; UACC-257 melanoma; M14 melanoma.
Common to all, as to assay: NCI-60 one-dose screen, 48 h (100 = growth as untreated, 0 = no growth, -100 = all killed)
Common to all, as to conditions: 10 µM unless noted

The values that follow come from PubChem BioAssay (NCI).

This is part of a sample that, as a whole, favours compounds with a hit. Of some 83,000 tested, about 20% had one in any assay.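 Activity criterion: percent growth below 10, measured after cells in 96-well plates were exposed to a single compound concentration for 48 hours.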 Values without a mark were called inactive. The source made the active and inactive calls.

On to `O=C(/C=C/c1cn(-c2ccccc2)nc1-c1ccc([N+](=O)[O-])cc1)c1ccc(Cl)cc1`, for which the growth with DU-145 prostate was 20.4%; in the assay on K-562 leukemia, 12.4%; in the assay on MALME-3M melanoma, 49.7%; with MDA-MB-231 breast, 14.7%; in the assay with RXF 393 renal, 27.3%; in the assay on SF-268 CNS it was 34.5%. The growth in the assay with SF-295 CNS was 77%; in the assay on SF-539 CNS it was 30%; in the assay with UACC-257 melanoma, 103%; with M14 melanoma, 37.8%.

For `C=C1C(=O)O[C@H]2[C@H]1CC/C(COC(=O)NCc1ccc(Cn3c(=O)sn(CCI)c3=O)cc1)=C\CC[C@@]1(C)O[C@@H]21`, the growth was 17.2% in the assay on DU-145 prostate; 0.268% (active) with K-562 leukemia; -49.9% (active) in the assay on MALME-3M melanoma; 61% with MDA-MB-231 breast; 0.0448% (active) with RXF 393 renal; 71.7% with SF-268 CNS. Also, the growth in the assay on SF-295 CNS was 106%; in the assay on SF-539 CNS it was 78.8%; in the assay on UACC-257 melanoma, 45.9%; in the assay on M14 melanoma, 15.7%.

Take `N#Cc1cccc(F)c1`: the growth was 125% in the assay on DU-145 prostate; 94.4% in the assay on K-562 leukemia; 110% in the assay with MALME-3M melanoma; 101% in the assay with MDA-MB-231 breast; 114% in the assay with RXF 393 renal; 110% in the assay on SF-268 CNS. Moreover, the growth in the assay with SF-295 CNS was 109%; in the assay with SF-539 CNS, 88.9%; in the assay on UACC-257 melanoma it was 110%; with M14 melanoma, 102%.

With `c1cc2[nH]ncc2cc1-c1nc2ccc3[nH]ncc3c2c2c1CCCC2`, the growth is 23.3% in the assay with DU-145 prostate; 15.3% with K-562 leukemia; 12.1% with MALME-3M melanoma; 31.1% with MDA-MB-231 breast; -15.8% (active) in the assay with RXF 393 renal; 25.1% in the assay with SF-268 CNS. In addition, the growth is 19.4% with SF-295 CNS, -7.82% (active) in the assay on SF-539 CNS, 20.2% in the assay on UACC-257 melanoma and 2.16% (active) in the assay with M14 melanoma.

In the case of `CC(C)(C)n1cc(-c2ccnc(NCCNS(=O)(=O)c3cccc(F)c3)c2)c(-c2ccccc2)n1`, the growth in the assay with DU-145 prostate is 96.1%; with K-562 leukemia it was 44.2%; in the assay on MALME-3M melanoma, 107%; in the assay on MDA-MB-231 breast, 87%; in the assay with RXF 393 renal it was 96.8%; in the assay with SF-268 CNS, 97.7%. Also, the growth in the assay with SF-295 CNS was 76.8%; in the assay on SF-539 CNS it was 88.1%; with UACC-257 melanoma it was 98.9%; in the assay on M14 melanoma, 94.8%.

Consider `CCC(C)N(c1ccc(Cl)cc1)c1nc(-c2ccc(Br)cc2)cs1` (stereo not given), for which the growth is 108% in the assay on DU-145 prostate; 92.4% in the assay on K-562 leukemia; 97.5% with MALME-3M melanoma; 88.6% in the assay on MDA-MB-231 breast; 121% with RXF 393 renal; 97.1% with SF-268 CNS. Further, the growth was 105% with SF-295 CNS, 101% in the assay on SF-539 CNS, 103% in the assay with UACC-257 melanoma and 95.6% in the assay on M14 melanoma.

Turning to `COc1ccc(-c2nc(SCC(C)C)nc(N/N=C\c3ccc(F)cc3)c2C#N)cc1`, the growth was 94.3% in the assay with DU-145 prostate; 94% with K-562 leukemia; 81% in the assay with MALME-3M melanoma; 93.1% with MDA-MB-231 breast; 111% in the assay on RXF 393 renal; 86.6% in the assay on SF-268 CNS. The growth with SF-295 CNS is 75.8%; in the assay on SF-539 CNS, 91.6%; in the assay with UACC-257 melanoma, 102%; in the assay with M14 melanoma, 92.7%.

For `CN(C)CCCC1(c2ccc(F)cc2)OCc2cc(-c3cncc4ccccc34)ccc21` (stereo not given), the growth was 48.5% in the assay on DU-145 prostate; 1.06% (active) in the assay on K-562 leukemia; -85% (active) in the assay with MALME-3M melanoma; 38.3% with MDA-MB-231 breast; 20.1% in the assay on RXF 393 renal; 49.5% in the assay on SF-268 CNS. Also, the growth in the assay on SF-295 CNS is 17.8%; in the assay on SF-539 CNS it was 54.9%; in the assay on UACC-257 melanoma it was -64.5% (active); in the assay on M14 melanoma, -56% (active).

Consider `O=C(Nc1cccc([N+](=O)[O-])c1)c1cc2ccccc2cc1O`, for which the growth is 10.6% with DU-145 prostate; -9.38% (active) with K-562 leukemia; -23.3% (active) in the assay with MALME-3M melanoma; -43% (active) in the assay with MDA-MB-231 breast; 5.31% (active) with RXF 393 renal; 18.3% in the assay with SF-268 CNS. Moreover, the growth is -9.62% (active) in the assay with SF-295 CNS, 4.44% (active) with SF-539 CNS, -10.1% (active) in the assay on UACC-257 melanoma and 19% with M14 melanoma.

For the molecule `COC(C(=O)[C@@H](O)[C@@H](C)O)[C@@H]1Cc2cc3cc(O[C@H]4C[C@@H](O[C@H]5C[C@@H](O)[C@H](O)C(C)O5)[C@H](O)C(C)O4)c(C)c(O)c3c(O)c2C(=O)[C@H]1O[C@H]1C[C@@H](O[C@H]2C[C@@H](O[C@H]3C[C@@H](O)[C@H](OC)C(C)O3)[C@@H](O)C(C)O2)[C@H](O)C(C)O1` (stereo not given in full), the growth in the assay on DU-145 prostate was 12%; with K-562 leukemia, 5.99% (active); in the assay with MALME-3M melanoma, -30.7% (active); in the assay on MDA-MB-231 breast, 17.2%; with RXF 393 renal, -55.4% (active); in the assay with SF-268 CNS it was 14.2%. The growth with SF-295 CNS was 8.2% (active); with SF-539 CNS, -23.6% (active); in the assay on UACC-257 melanoma, -21.7% (active); in the assay on M14 melanoma, -17.9% (active).

Regarding `CC(C)(C)c1cc(-c2nc3ccc(N4CCN(S(C)(=O)=O)CC4)cc3[nH]2)cc(C(C)(C)C)c1O`, the growth was 99.1% with DU-145 prostate; 78.4% in the assay on K-562 leukemia; 82.4% in the assay on MALME-3M melanoma; 104% in the assay on MDA-MB-231 breast; 92.6% in the assay with RXF 393 renal; 93.1% in the assay with SF-268 CNS. Besides, the growth in the assay on SF-295 CNS is 91.1%; with SF-539 CNS it was 86.5%; in the assay on UACC-257 melanoma it was 98.9%; in the assay on M14 melanoma, 98.3%.

As to `Cc1cc2c([nH]1)CSc1cc(S(=O)(=O)c3ccccc3)c(=O)[nH]c1-2`, the growth was 15% [100 µM] with DU-145 prostate; 17% [100 µM] in the assay on K-562 leukemia; 25.1% [100 µM] in the assay with MALME-3M melanoma; 23.3% [100 µM] in the assay with MDA-MB-231 breast; 52.6% [100 µM] in the assay on RXF 393 renal; 22.1% [100 µM] in the assay with SF-268 CNS. For the same molecule, the growth with SF-295 CNS was 11% [100 µM]; in the assay on SF-539 CNS, -28.3% [100 µM] (active); in the assay on UACC-257 melanoma, 62.2% [100 µM]; in the assay on M14 melanoma, -13.7% [100 µM] (active).

As to `CCOP(=O)(OCC)c1nc(-c2ccccc2)oc1NCc1cccnc1`, the growth was 107% with DU-145 prostate; 102% in the assay with K-562 leukemia; 100% in the assay on MALME-3M melanoma; 108% with MDA-MB-231 breast; 110% with RXF 393 renal; 104% in the assay on SF-268 CNS. The growth is 106% in the assay with SF-295 CNS, 96.2% in the assay on SF-539 CNS, 109% in the assay with UACC-257 melanoma and 111% in the assay with M14 melanoma.
